PubChem BioAssay (NCATS)
The source made the active and inactive calls. No rule for the calls is given here.

The compounds below were run on HIV-1 nucleocapsid protein NCp7 (binding to TG oligonucleotide) (assay: HIV Nucleocapsid (AID 346;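 also: potency is for inhibitors that block NC binding and lower polarization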)). Details: HIV-1 NC / fluorescein-TGTGTGTG probe, fluorescence polarization.
Procedure, shortened: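 HIV-1 NC (100 nM) binding to fluorescein-labelled ssDNA TG4xF (10 nM) in Hepes pH 7.5, 250mM NaCl, 1uM ZnCl2, TCEP and 2-mercaptoethanol; compounds pin-transferred, 1 hr room temperature, fluorescence polarization read on CCD imager.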
Potency is read from the fitted curve at half-maximal effect.

SMILES | Potency
CS(=O)(=O)Nc1cccc(-c2cncnc2NCc2ccccc2)c1 | > 20 µM (inactive)
Cc1ccccc1-c1cc(N2CCN(C)CC2)ncn1 | > 20 µM (inactive)
CC(C)NC(=O)N1CCC2(CC1)CCN(C(=O)c1cccn1C)CC2 | > 20 µM (inactive)
O=C(c1ccncc1)N1CCC[C@@]2(CCN(C(c3ccccc3)c3ccccc3)C2)C1 | > 20 µM (inactive)
COc1cccc(-c2ccc3ncnc(NCc4ccc(OC)cc4OC)c3c2)c1 | > 20 µM (inactive)
COc1ccc(NC(=O)N2CC3(CCN(C(=O)c4csnn4)CC3)C2)cc1 | > 20 µM (inactive)
O=c1c(-c2ccc(F)cc2)nc2cnc(N3CCOCC3)nc2n1C1CC1 | > 20 µM (inactive)
N#Cc1cccc(-c2ccc3ncnc(N4CCNCC4)c3c2)c1 | > 20 µM (inactive)
O=C(c1ccncc1)N1CCC2(CC1)CCN(c1ccncc1)CC2 | > 20 µM (inactive)
COc1ncc2nc(-c3cc(F)cc(F)c3)c(=O)n(C)c2n1 | > 20 µM (inactive)
CN(C)Cc1ccccc1-c1nccc(NC2CC2)n1 | > 20 µM (inactive)
O=C(c1ccncc1)N1CCC2(CC1)CN(c1ccccc1)C2 | > 20 µM (inactive)
Cc1cccc(CNc2ccnc(-c3ccccc3C(F)(F)F)n2)c1 | > 20 µM (inactive)
COc1ccc(C(=O)N2CCC3(CCCN(CC(C)C)C3)CC2)cc1 | > 20 µM (inactive)
COc1ccc(Oc2ncc3ncc(=O)n(-c4ccc(OC)cc4)c3n2)cc1 | > 20 µM (inactive)
c1ccc(C(c2ccccc2)N2CC3(CCNCC3)C2)cc1 | > 20 µM (inactive)
O=c1cnc2cnc(Oc3cccc(Cl)c3)nc2n1C[C@H]1CCCO1 | > 20 µM (inactive)
COc1ccccc1-c1nc(NCc2cccs2)c2ccccc2n1 | > 20 µM (inactive)
O=C(c1csnn1)N1CCC[C@@]2(CCN(Cc3ccccc3)C2)C1 | > 20 µM (inactive)
O=S(=O)(c1ccccc1)N1CCC2(CCCN(c3ccccc3)C2)CC1 | > 20 µM (inactive)

SMILES | Potency
COCCn1c(=O)c(-c2cc(F)cc(F)c2)nc2cnc(Oc3cccc(Cl)c3)nc21 | > 20 µM (inactive)
c1cncc(CNc2nc(-c3ccoc3)nc3ccccc23)c1 | > 20 µM (inactive)
O=C(Oc1ccccc1)N1CCC[C@@]2(CCN(c3ncccn3)C2)C1 | > 20 µM (inactive)
FC(F)(F)c1ccccc1-c1nc(NC2CCNCC2)c2ccccc2n1 | > 20 µM (inactive)
Cc1noc(C)c1-c1cncnc1NC1CC1 | > 20 µM (inactive)
COc1cccc(-c2cncnc2NCc2ccc(OC)cc2OC)c1 | > 20 µM (inactive)
N#Cc1cccc(NC(=O)N2CC3(CCN(C(=O)c4cccc(F)c4)CC3)C2)c1 | > 20 µM (inactive)
CC(C)CN1CC2(CCN(C(=O)c3cccc(F)c3)CC2)C1 | > 20 µM (inactive)
CS(=O)(=O)N1CCC2(CC1)CN(c1ncccn1)C2 | > 20 µM (inactive)
Cc1ccccc1-c1cc(N(C)Cc2ccco2)ncn1 | > 20 µM (inactive)
O=C(c1cccc(F)c1)N1CCC2(CC1)CN(c1cccc(-c3ccccc3)c1)C2 | > 20 µM (inactive)
O=C(c1ccco1)N1CCC[C@@]2(CCN(c3cccc(-c4ccccc4)c3)C2)C1 | > 20 µM (inactive)
O=c1c(CCc2ccccc2)nc2cnc(N3CCOCC3)nc2n1C1CC1 | > 20 µM (inactive)
Cc1ccccc1-c1cncnc1N1CCN(C)CC1 | > 20 µM (inactive)
FC(F)(F)c1ccccc1-c1cncnc1NCCc1cnc[nH]1 | > 20 µM (inactive)
Cc1cccc(CNc2ncncc2-c2ccccc2CN(C)C)c1 | > 20 µM (inactive)
CC(C)NC(=O)N1CCCC2(CCN(C(=O)c3cccn3C)CC2)C1 | > 20 µM (inactive)
CS(=O)(=O)N1CCC2(CCN(c3cccc(-c4ccccc4)c3)CC2)CC1 | > 20 µM (inactive)
Cn1cccc1C(=O)N1CCC2(CC1)CN(Cc1ccc(C#N)cc1)C2 | > 20 µM (inactive)
O=C(c1ccncc1)N1CCC2(CC1)CN(C(c1ccccc1)c1ccccc1)C2 | > 20 µM (inactive)
